Test results from PubChem BioAssay AID493199 (National Center for Advancing Translational Sciences (NCATS), 2011).
The list shows a part of the results. Inconclusive results are not listed. Active and inactive are the calls of the source. Calls follow the shape of the dose curve; as a rule, active = well fitted inhibition curve with a large enough effect; inconclusive = small, poorly fitted or top-dose-only effect, or effect the other way; inactive = no such curve, though single readings can be large or run the other way.

Target: Muscleblind-like protein 1 (Homo sapiens) (UniProt Q9NR56)
Assay: qHTS Assay for Inhibitors of MBNL1-poly(CUG) RNA binding: Initial hit validation from the primary screen
Details: TR-FRET MBNL1-His / biotin-(CUG)12 binding, 60 min
Source text: NIH Chemical Genomics Center [NCGC] NIH Molecular Libraries Probe Production Centers Network [MLPCN] MLPCN Grant: R03 MH087421-01 Assay Submitter (PI): Charles Thornton NCGC Assay Overview: Expanded CTG repeats in the 3' untranslated region of the DM protein kinase (DMPK) gene causes type I myotonic dystrophy (DM1). DM1 is a multi-systemic disease with a prevalence of 1/7000. Clinical features include myotonia, progressive muscle weakness and wasting, cardiac arrhythmia, insulin resistance, hypersomnolence, cataracts, and other symptoms. The pathogenic effect of expanded CTG repeats stems from deleterious effects of the mutant transcript. CUGexp mRNA accumulates in nuclear foci and sequesters proteins of the muscleblind family, of which MBNL1 is the most common family member in skeletal muscles. The binding interaction between MBNL1 and CUGexp tracts leads to deregulation of alternative splicing and is therefore a key molecular step in the pathogenesis of DM1. To target this binding interaction, we optimized a protein-RNA binding assay in 1536-well format for identification of small molecule inhibitors of biotinylated (CUG)12 and his-tagged MBNL1 binding. Protein-RNA complex of MBNL1-His and Biotin-(CUG)12 captures the detection reagents terbium-labeled anti-His antibody and streptavidin conjugated XL665. This brings the terbium label within close proximity to XL665 to allow time-resolved fluorescence resonance energy transfer (TR-FRET). Inhibitors of MBNL1-(CUG)12 binding will disrupt TR-FRET. This deposition presents the initial confirmation of hits from the primary screen in the same assay.
NCGC Assay Protocol Summary: This is a TR-FRET binding assay with MBNL1-His and Biotin-(CUG)12 RNA. The assay uses a ratiometric measurement. […] (3) Add 1 ul of terbium labeled anti-His antibody (0.055 ng/ul final concentration) (4) Add 1 ul of streptavidin-XL665 (5 nM final concentration) (5) Incubate 60 min at room temperature (6) Detect the assay plate in a EnVision plate reader (PerkinElmer) with Ex=340 nm, Em1=665 nm and Em2=545 nm. […]

Muscleblind-like protein 1 (Homo sapiens), sequence (Q9NR56 whole entry, looked up): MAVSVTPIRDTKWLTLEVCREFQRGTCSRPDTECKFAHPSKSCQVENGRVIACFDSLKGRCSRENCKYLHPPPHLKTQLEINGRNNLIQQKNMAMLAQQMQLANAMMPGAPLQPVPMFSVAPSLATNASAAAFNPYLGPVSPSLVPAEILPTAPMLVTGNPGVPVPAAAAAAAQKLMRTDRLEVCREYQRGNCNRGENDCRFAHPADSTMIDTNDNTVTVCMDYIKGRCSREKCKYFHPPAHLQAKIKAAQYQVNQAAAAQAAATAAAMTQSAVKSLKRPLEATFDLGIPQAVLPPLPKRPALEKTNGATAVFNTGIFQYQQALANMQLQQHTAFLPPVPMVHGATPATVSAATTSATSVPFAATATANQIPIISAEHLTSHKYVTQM

Potency, active:
CCOC(=O)c1c(C)[nH]c2c1-c1ccccc1C(=O)C2=O 3.26 µM, COc1ccc(Cc2n[nH]c(=S)n2NC(=O)Nc2ccc(C)cc2)cc1 20.6 µM, COc1cccc(NC(=O)Cn2cnc3sc(C)c(S(=O)(=O)N4CCN(C)CC4)c3c2=O)c1 16.3 µM
